What all share (assay): PBM binding z-score (relative to random genomic background probes); higher = stronger binding; sequences stand for … in GC…GCGATTGACAGCGTAGAATGAAGG
Test [1] has as its system FXR:RXRa (NR concentration 270 nM, RXRa partner concentration 90 nM). The gist of the method:
(§1)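 Probes were double-stranded and carried 34-nt variable regions with direct-repeat seeds, single-nucleotide variants, half-site ablations and random human genomic background sequences, printed on custom Agilent 4×180K protein-binding microarrays. Arrays were incubated 1 h with ligand-free nuclear receptor dimers in PBS pH 7.4, 2% milk, 0.02% Triton X-100, 1 mM DTT, 0.2 mg/mL BSA and 0.4 mg/ml salmon testes DNA. Antibodies against each partner (one per run) detected binding, and scanned fluorescence was regression-normalized. Binding z-scores use the random background probes as reference.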

In test [2] the test system is LXRa:RXRa (NR concentration 270 nM, RXRa partner concentration 90 nM). The gist of the method:
as §1

The test system of test [3] is LXRa homodimer (NR concentration 270 nM). The gist of the method:
as §1

The test system of test [4] is LXRb:RXRa (NR concentration 270 nM, RXRa partner concentration 90 nM). The gist of the method:
as §1

In test [5] the test system is LXRb homodimer (NR concentration 270 nM). Summed up: as §1
The test system of test [6] is PPARa:RXRa (NR concentration 270 nM, RXRa partner concentration 90 nM). The gist of the method:
as §1

The test system of test [7] is PPARg:RXRa (NR concentration 180 nM, RXRa partner concentration 90 nM). Summed up: as §1
In test [8] the test system is PPARg:RXRa 270nM:90nM, anti-RXR (NR concentration 270 nM, RXRa partner concentration 90 nM). The gist of the method: as §1
Test [9] relates to PPARg:RXRa 30nM:10nM, anti-RXR (NR concentration 30 nM, RXRa partner concentration 10 nM). The gist of the method:
as §1

For test [10], the system named is PPARg:RXRa 90nM:30nM, anti-RXR (NR concentration 90 nM, RXRa partner concentration 30 nM). The gist of the method: as §1
Test [11] concerns PPARg:RXRa DBDmut IVT, anti-RXR (DBD mutation: RXRa K156A/R161A, NR concentration 270 nM, RXRa partner concentration 90 nM). Summed up: as §1
The subject of test [12] is PPARg:RXRa IVT, anti-PPARg (NR concentration 270 nM, RXRa partner concentration 90 nM). The gist of the method: as §1
Test [13] has as its system PPARg DBDmut:RXRa IVT, anti-PPARg (DBD mutation: PPARg1 K132A/R137A, NR concentration 270 nM, RXRa partner concentration 90 nM). The gist of the method: as §1
The subject of test [14] is PPARg DBDmut IVT, anti-PPARg (DBD mutation: PPARg1 K132A/R137A, NR concentration 270 nM). The gist of the method: as §1
In test [15] the test system is PPARg homodimer (NR concentration 180 nM). Summed up: as §1
Test [16] relates to PXR:RXRa (NR concentration 270 nM, RXRa partner concentration 90 nM). The gist of the method: as §1
Test [17] concerns PXR homodimer (NR concentration 270 nM). Summed up: as §1
Test [18] concerns RARa:RXR (NR concentration 270 nM, RXRa partner concentration 90 nM). The gist of the method:
as §1

Test [19] deals with RARa homodimer (NR concentration 270 nM). The gist of the method:
as §1

The test system of test [20] is RARb:RXRa (NR concentration 270 nM, RXRa partner concentration 90 nM). Summed up:
as §1

The values below come from the supplement of paper PMC6555819.

Consider ATCTCTAGATAAAGTTCAGTGAAAGATCGATAGA, for which the PBM binding z-score in [1] came to 0.465; in [2], 1.1; in [3], 1.05; in test [4] it was 0.684; in [5], 0.314; in test [6], 1.48. For the same sequence, the PBM binding z-score in [7] is 2.39; in test [8], 3.45; in test [9] it was 1.46; in test [10], 3.1; in test [11] it was -0.492; in test [12], 0.294. The PBM binding z-score in test [13] came to 0.931; in test [14], 0.898; in test [15], 0.994; in test [16], 1.36; in test [17] it was 1.39; in test [18] it was 0.786. For the same sequence, the PBM binding z-score in test [19] worked out at 1.06; in [20], 2.17.

In the case of CGAACGAGGGCATGAGTTCATAGCAAATGCCGAT, the PBM binding z-score was 2.26 in [1]; 2.23 in test [2]; 1 in test [3]; 1.51 in [4]; -0.903 in [5]; 3.24 in test [6]. In addition, the PBM binding z-score turned out to be 2.37 in test [7]; 2.91 in test [8]; 0.55 in [9]; 2.23 in [10]; 3.09 in test [11]; 2.4 in test [12]. Further, the PBM binding z-score in [13] was -0.0442; in test [14], -0.857; in [15], 0.292; in [16], 4.74; in [17], 7.66; in test [18] it was 2.71. Besides, the PBM binding z-score in test [19] was -0.81; in [20] it was 3.01.

Turning to AGTCAAAGTTCAACTAGGTAACGTAAGATATGCT, the PBM binding z-score in test [1] came to 7.15; in test [2], 6.16; in test [3], 4.88; in [4], 4.22; in [5] it was 1.72; in test [6], 5.32. For the same sequence, the PBM binding z-score in [7] was 7.34; in test [8], 6.67; in test [9], 4.2; in test [10], 6.24; in test [11], 1.28; in [12], 4.36. The PBM binding z-score in test [13] worked out at 2.11; in [14], 1.11; in test [15], 3.26; in test [16] it was 5.04; in test [17], 3.96; in test [18], 4.28. The PBM binding z-score came to 2.01 in [19] and 5.16 in test [20].

Consider CCGAATGGGGCAAGGTTACCATAACGCACAGCCA, for which the PBM binding z-score was 0.248 in test [1]; 0.895 in test [2]; -0.0673 in test [3]; 0.899 in test [4]; -0.855 in test [5]; 1.48 in test [6]. Also, the PBM binding z-score in test [7] was 1.51; in test [8], 1.71; in test [9], 0.272; in test [10], 1.08; in test [11] it was 0.946; in [12], 1.17. In addition, the PBM binding z-score in test [13] is -0.387; in [14], -0.659; in test [15], 0.548; in [16] it was 0.288; in [17] it was -0.323; in [18], 0.909. The PBM binding z-score is -0.0739 in [19] and 1.75 in [20].

Regarding ATATGTAGGTTAACGGTCATTCAGGTTGGTTCGC, the PBM binding z-score in test [1] was 2.12; in test [2], 2.46; in test [3], 2.98; in test [4] it was 2.2; in [5], 1.2; in test [6], 5.22. The PBM binding z-score in test [7] amounted to 9.32; in test [8] it was 8.6; in [9], 7.82; in test [10], 9.3; in test [11], 8.01; in [12], 8.1. The PBM binding z-score is 3.09 in test [13]; 2.01 in test [14]; 2.2 in test [15]; 1.84 in [16]; 0.701 in [17]; 2.01 in test [18]. For the same sequence, the results for the PBM binding z-score in test [19] and in test [20] were 0.573 and 2.41, respectively.

With CCTTACGGGTCACGAGGTTATAGCGCGACGAGCG, the PBM binding z-score in [1] was 7; in test [2], 4.91; in test [3] it was 0.435; in [4], 3.79; in [5], -0.01; in test [6], 6.01. The PBM binding z-score in [7] was found to be 7.42; in test [8] it was 6.71; in [9] it was 3.03; in test [10], 5.28; in test [11], 3.89; in test [12], 5.36. Besides, the PBM binding z-score in test [13] is 1.53; in [14], 2.01; in test [15], 3.21; in test [16] it was 4.57; in test [17], 0.486; in test [18], 6.3. The PBM binding z-score in test [19] was 1.06; in test [20], 4.56.

In the case of ACTTACGGGTCAACGAGGTTATCGCACGCGTATA, the PBM binding z-score in [1] came out at 7.3; in test [2], 5.42; in test [3], 1.07; in test [4] it was 4.36; in test [5], 1.13; in test [6], 5.83. The PBM binding z-score in test [7] is 5.87; in [8], 5.69; in test [9] it was 2.32; in [10], 4.5; in [11] it was 4.15; in [12] it was 4.2. Besides, the PBM binding z-score in test [13] was determined as 2.65; in test [14], 1.38; in [15], 3.14; in [16], 5.58; in [17], 4.21; in [18], 5.88. Besides, the PBM binding z-score was 0.958 in test [19] and 4.4 in test [20].
